Laboratory results reported in PubChem BioAssay (Tox21).
Values joined by “and” are separate entries in the source; they are usually repeats but may differ in a detail not shown here. Identical values can stand only once. Results filed as inconclusive are left out. Where a call stands in place of a potency, no number is given. Active and inactive are the calls of the source. Unless noted, the call rests on the fitted dose curve.

Legend:
[1] = Nuclear factor erythroid 2-related factor 2/antioxidant responsive element (Nrf2/ARE) small molecule agonists: qHTS cell viability counter screen in human keratinocytes (AID 1919968; active means well fitted cell-killing curve with a large enough effect in the repeat runs; further: nearly all actives have a fitted effect of over 55% in size; further: potency means the concentration at half of the fitted maximal effect)
Outline: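 Cytotoxicity was multiplexed with the Nrf2/ARE luciferase assay in the same wells. Stably transfected HaCaT keratinocytes were treated with test compounds for 23 h at 37 C. Cell viability was then measured by CellTiter-Fluor fluorescence.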

[2] = Nuclear factor erythroid 2-related factor 2/antioxidant responsive element (Nrf2/ARE) small molecule agonists: luciferase reporter gene qHTS assay in human keratinocytes (AID 1919969); further: nearly all actives have a fitted effect of over 35% in size
[3] = biological target: Gonadotropin-releasing hormone receptor (Homo sapiens) (UniProt P30968); assay: Human gonadotropin-releasing hormone receptor (GnRHR) small molecule agonists, calcium flux assay in GnRHR-HEK293 cells (AID 1920063); further: nearly all actives have a fitted effect of over 35% in size
Sequence of Gonadotropin-releasing hormone receptor (Homo sapiens) (P30968 whole entry, looked up): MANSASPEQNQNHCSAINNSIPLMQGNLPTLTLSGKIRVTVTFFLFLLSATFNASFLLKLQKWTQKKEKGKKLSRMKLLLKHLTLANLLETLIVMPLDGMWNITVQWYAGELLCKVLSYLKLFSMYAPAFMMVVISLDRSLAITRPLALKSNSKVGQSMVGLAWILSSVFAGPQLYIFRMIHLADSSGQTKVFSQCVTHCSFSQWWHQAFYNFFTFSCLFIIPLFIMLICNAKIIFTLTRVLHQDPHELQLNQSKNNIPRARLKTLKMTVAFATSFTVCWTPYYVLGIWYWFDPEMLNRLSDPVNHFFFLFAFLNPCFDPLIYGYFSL
Outline: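 Agonist activity was measured as intracellular calcium flux in HEK293 cells engineered to stably express human GnRHR. After dye loading for 1 hour at 37 C, compounds in DMSO were added and fluorescence was followed for 3 minutes.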

[4] = G protein-coupled receptor (GPCR) small molecule agonists, calcium flux assay: HEK293 wild type cell line counter screen (AID 1920065)
Outline: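 Seed cells, incubate 18 h (37 C, 5% CO2); add calcium dye, 1 h at 37 C; pin-transfer compounds, ATP control or DMSO; read fluorescence 480/540 nm each second for 3 min.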

[5] = p53 small molecule agonists, cell-based qHTS assay with human liver microsomes (AID 1963577);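 further: p53 response element beta-lactamase reporter cells with liver microsomes plus NADPH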
Outline: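 Steps: plate p53RE-bla cells, incubate 5 h at 37 C; add compound in DMSO; add microsomes (0.5 mg/mL final) and NADPH (0.5 mg/mL final); incubate 16 h at 37 C; add LiveBLAzer, 2 h RT; read fluorescence.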

[6] = p53 small molecule agonists, cell-based qHTS assay with rat liver microsomes (AID 1963578)
Outline: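 Metabolic activation is supplied by rat liver microsomes with NADPH (each 0.5 mg/mL final). p53RE-bla cells incubate with compound 16 h at 37 C; reporter activity is measured by LiveBLAzer fluorescence.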

[7] = p53 small molecule agonists, cell-based qHTS assay with human liver microsomes: qHTS cell viability counter screen (AID 1963579); further: nearly all actives have a fitted effect of over 45% in size
Outline: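 After the 460/530 nm beta-lactamase read, CellTiter-Glo was added to the same wells and luminescence measured after 30 min at room temperature, giving viability of p53RE-bla cells treated 16 h with compounds plus microsomes and NADPH.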

[8] = p53 small molecule agonists, cell-based qHTS assay with rat liver microsomes: qHTS cell viability counter screen (AID 1963580); further: nearly all actives have a fitted effect of over 45% in size
Outline: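 Luminescent ATP readout (CellTiter-Glo, 30 min at room temperature) reports viability of p53RE-bla HCT-116 cells after 16 h at 37 C with test compounds under metabolic activation by rat liver microsomes and NADPH at 0.5 mg/mL final each.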

[9] = p53 small molecule agonists, cell-based qHTS assay: qHTS cell viability counter screen (AID 1963581); further: nearly all actives have a fitted effect of over 45% in size
Outline: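 Viability was counter-screened in parallel with the p53 agonist reporter by measuring intracellular ATP luminescence in the same HCT-116 p53RE-bla wells after 16 h compound treatment at 37 C.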

[10] = p53 small molecule agonists, cell-based qHTS assay (AID 1963582; active means well fitted activation curve with a large enough effect in the signal ratio in the repeat runs, not every such curve was filed as active; the % refers to the signal ratio)
Outline: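 Cells carrying a p53-responsive bla reporter are treated with test compounds for 16 h at 37 C; beta-lactamase activity is then detected with LiveBLAzer B/G FRET substrate after 2 h at room temperature.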

[11] = biological target: 5-hydroxytryptamine receptor 2A (Homo sapiens) (UniProt P28223); assay: 5-hydroxytryptamine receptor 2A (HTR2A) small molecule agonists, cell-based qHTS assay (AID 1963587); further: nearly all actives have a fitted effect of over 30% in size
Sequence of 5-hydroxytryptamine receptor 2A (Homo sapiens) (P28223 whole entry, looked up): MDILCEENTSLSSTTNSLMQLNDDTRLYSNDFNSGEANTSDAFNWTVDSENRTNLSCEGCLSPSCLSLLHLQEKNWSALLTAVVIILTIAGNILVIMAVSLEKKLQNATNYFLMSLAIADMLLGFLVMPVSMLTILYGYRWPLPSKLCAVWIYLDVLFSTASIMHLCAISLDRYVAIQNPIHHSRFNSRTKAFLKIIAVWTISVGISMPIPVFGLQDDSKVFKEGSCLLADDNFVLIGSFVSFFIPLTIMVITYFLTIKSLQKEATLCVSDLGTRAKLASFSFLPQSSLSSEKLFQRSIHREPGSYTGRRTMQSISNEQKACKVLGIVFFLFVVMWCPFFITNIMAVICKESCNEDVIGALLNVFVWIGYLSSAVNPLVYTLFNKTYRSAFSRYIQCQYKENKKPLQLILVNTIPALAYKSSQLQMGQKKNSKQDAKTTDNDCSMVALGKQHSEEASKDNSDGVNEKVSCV
Outline: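 HTR2A-CHO cells, plated 18 h at 37 C/5% CO2, dye-loaded 1 h at 37 C; compounds in DMSO added by pin tool (agonist mode). Intracellular calcium flux read as kinetic fluorescence on FDSS over 2 min at 1 s intervals.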

[12] = biological target: Muscarinic acetylcholine receptor M1 (Homo sapiens) (UniProt P11229); assay: Cholinergic receptor muscarinic 1 (CHRM1) small molecule antagonists, cell-based qHTS assay (AID 1963588); further: nearly all actives have a fitted effect of over 40% in size; further: potency means the concentration at half of the fitted maximal effect
Sequence of Muscarinic acetylcholine receptor M1 (Homo sapiens) (P11229 whole entry, looked up): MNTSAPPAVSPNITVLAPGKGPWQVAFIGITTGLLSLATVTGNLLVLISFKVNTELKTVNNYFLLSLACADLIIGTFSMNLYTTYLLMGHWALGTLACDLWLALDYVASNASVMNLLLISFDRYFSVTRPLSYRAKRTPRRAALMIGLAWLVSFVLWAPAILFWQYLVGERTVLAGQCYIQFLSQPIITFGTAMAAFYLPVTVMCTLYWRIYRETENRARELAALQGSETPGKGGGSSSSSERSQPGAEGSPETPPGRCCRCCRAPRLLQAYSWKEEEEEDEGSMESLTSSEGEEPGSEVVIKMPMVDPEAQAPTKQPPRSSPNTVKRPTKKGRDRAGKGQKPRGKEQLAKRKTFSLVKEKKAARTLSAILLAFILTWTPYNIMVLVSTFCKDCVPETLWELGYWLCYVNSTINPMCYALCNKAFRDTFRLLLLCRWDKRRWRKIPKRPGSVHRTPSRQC
Outline: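 Compounds were tested at 15 concentrations in three independent runs. Dye-loaded CHRM1-CHO cells were exposed 5 min at room temperature before stimulation by acetylcholine added at 50nM. Intracellular calcium was read kinetically on FDSS for 3 min.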

[13] = biological target: Muscarinic acetylcholine receptor M1 (Homo sapiens) (UniProt P11229); assay: Cholinergic receptor muscarinic 1 (CHRM1) small molecule agonists, cell-based qHTS assay (AID 1963589); further: nearly all actives have a fitted effect of over 35% in size; further: potency means the concentration at half of the fitted maximal effect
Outline: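 Cells were plated and incubated 18 h at 37 C/5% CO2, loaded with calcium dye for 1 h at 37 C, then treated with compounds in DMSO. Fluorescence was recorded kinetically at 1 sec intervals.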

[14] = cAMP Responsive Elements (CRE) small molecule antagonists, cell-based qHTS assay (AID 1963591; active means well fitted inhibition curve with a large enough effect in the signal ratio in the repeat runs, not every such curve was filed as active; the % refers to the signal ratio)
Outline: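 Cells (CRE-bla HEK 293T, DMEM with 10% dialyzed FBS and 25 mM HEPES) are seeded and incubated 18 h. Compounds are added with NKH477 agonist at 0.25 uM final for 3 h, then FRET substrate for 2 h.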

[15] = biological target: Beta-2 adrenergic receptor (Homo sapiens) (UniProt P07550); assay: Adrenergic beta2 receptor (ADRB2) small molecule antagonists, cell-based qHTS assay (AID 1963592); further: series mostly up to about 92 µM; nearly all actives have a fitted effect of over 50% in size
Sequence of Beta-2 adrenergic receptor (Homo sapiens) (P07550 whole entry, looked up): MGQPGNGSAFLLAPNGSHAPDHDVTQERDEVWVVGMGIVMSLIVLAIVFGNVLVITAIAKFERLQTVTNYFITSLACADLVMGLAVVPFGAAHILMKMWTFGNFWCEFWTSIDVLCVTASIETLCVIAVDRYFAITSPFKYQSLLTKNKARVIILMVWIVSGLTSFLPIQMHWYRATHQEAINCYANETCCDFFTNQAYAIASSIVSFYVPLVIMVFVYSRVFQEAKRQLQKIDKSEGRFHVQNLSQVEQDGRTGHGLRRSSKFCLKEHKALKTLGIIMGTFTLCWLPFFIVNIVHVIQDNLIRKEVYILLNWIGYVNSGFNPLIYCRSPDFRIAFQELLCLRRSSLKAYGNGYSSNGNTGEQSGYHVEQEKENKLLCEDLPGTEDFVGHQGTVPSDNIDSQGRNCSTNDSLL
Outline: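 Assay format: CHO-ADRB2 cells, 18-20hr seeding at 37C/5% CO2, then compound plus 1nM isoproterenol agonist mix for 0.5hr RT. Homogeneous time-resolved fluorescence cAMP detection after 1hr, expressed as 665/615 nm ratio.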

[16] = biological target: Beta-2 adrenergic receptor (Homo sapiens) (UniProt P07550); assay: Adrenergic beta2 receptor (ADRB2) small molecule agonists, cell-based qHTS assay (AID 1963593);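 further: CHO cells stably overexpressing human ADRB2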
Outline: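 CHO cells stably over-expressing ADRB2 were plated overnight at 37C, then dosed with compounds plus a stimulation mix containing 100uM IBMX and 25uM Ro-20-1724 for 0.5hr at room temperature. cAMP was measured by HTRF competition, 1hr.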

[17] = biological target: D(2) dopamine receptor (Homo sapiens) (UniProt P14416); assay: Dopamine D2 receptor (DRD2) small molecule agonists, cell-based qHTS assay (AID 1963594); further: nearly all actives have a fitted effect of over 35% in size
Sequence of D(2) dopamine receptor (Homo sapiens) (P14416 whole entry, looked up): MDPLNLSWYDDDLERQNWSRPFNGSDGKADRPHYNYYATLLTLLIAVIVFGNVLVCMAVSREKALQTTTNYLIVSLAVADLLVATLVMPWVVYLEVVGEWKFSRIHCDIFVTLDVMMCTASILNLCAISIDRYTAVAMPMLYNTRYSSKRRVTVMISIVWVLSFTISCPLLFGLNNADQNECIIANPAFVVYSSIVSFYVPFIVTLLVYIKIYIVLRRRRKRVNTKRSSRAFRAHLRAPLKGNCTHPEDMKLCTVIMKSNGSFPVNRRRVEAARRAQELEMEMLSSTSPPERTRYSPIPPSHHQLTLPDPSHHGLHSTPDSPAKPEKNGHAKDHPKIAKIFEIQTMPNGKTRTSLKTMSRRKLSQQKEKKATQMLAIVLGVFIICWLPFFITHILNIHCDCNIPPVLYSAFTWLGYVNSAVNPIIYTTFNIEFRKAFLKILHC
Outline: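 HEK293 cells stably expressing DRD2 were cultured 24 h at 37 C, then given Ro20-1724 (0.1 mM final) and compounds for 10 min at room temperature. NKH477 (200nM) was then added for 30 min. cAMP was read by HTRF.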

[18] = biological target: D(2) dopamine receptor (Homo sapiens) (UniProt P14416); assay: Dopamine D2 receptor (DRD2) small molecule antagonists, cell-based qHTS assay (AID 1963595; active means well fitted inhibition curve with a large enough effect in the signal ratio in the repeat runs, with a control signal flat; the % refers to the signal ratio)
Outline: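 HEK293 cells stably expressing DRD2 were preincubated with 0.1 mM Ro20-1724, then with compound for 10 min at room temperature. Cells were stimulated with 200 nM NKH477 plus 12 nM quinpirole for 30 min, and cAMP was read by HTRF.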

[19] = biological target: 5-hydroxytryptamine receptor 2A (Homo sapiens) (UniProt P28223); assay: 5-hydroxytryptamine receptor 2A (HTR2A) small molecule antagonists, cell-based qHTS assay (AID 1963586); further: nearly all actives have a fitted effect of over 45% in size
Outline: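 CHO cells stably expressing human HTR2A were plated for 18 h at 37 C, then loaded with calcium dye for 1 h. Compounds were preincubated 5 min at room temperature before DOI (4 nM solution) was added. Kinetic fluorescence was read for 3 min.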

[20] = cAMP Responsive Elements (CRE) small molecule agonists, cell-based qHTS assay (AID 1963590)
Outline: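 Cells carrying a CRE-driven beta-lactamase reporter (HEK 293T) are seeded, incubated overnight (18 h), and treated with test compounds for 3 h at 37 C; reporter activity is then detected with a FRET substrate after 2 h at room temperature.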

| SMILES | Potency [1] | Potency [2] | Potency [3] | Potency [4] | Potency [5] | Potency [6] | Potency [7] | Potency [8] | Potency [9] | Potency [10] | Potency [11] | Potency [12] | Potency [13] | Potency [14] | Potency [15] | Potency [16] | Potency [17] | Potency [18] | Potency [19] | Potency [20] |
| --- | --- | --- | --- | --- | --- | --- | --- | --- | --- | --- | --- | --- | --- | --- | --- | --- | --- | --- | --- | --- |
| COc1ccc(C(Cl)=C(c2ccc(OC)cc2)c2ccc(OC)cc2)cc1 | inactive | inactive | inactive | inactive | inactive | inactive | inactive | inactive | inactive | inactive | inactive | inactive | inactive | inactive | inactive | inactive | inactive | inactive |  |  |
| c1ccc(Oc2ccccc2)cc1 | inactive | inactive | inactive | inactive | inactive | inactive | inactive | inactive | inactive | inactive | inactive | inactive | inactive | inactive | inactive | inactive | inactive | inactive | inactive | inactive |
| CCCCCCCCCCCC[N+](C)(C)C | 48.4 µM (active) and 30.6 µM (active) and 48.6 µM (active) | inactive | inactive | inactive | inactive | inactive | inactive |  | inactive | inactive | inactive | 374 nM (active) and 421 nM (active) and 334 nM (active) | 27.5 µM (active) and 245 nM (active) |  | inactive | inactive | inactive | inactive | inactive |  |
| c1ccc2ccccc2c1 | inactive | inactive | inactive | inactive | inactive | inactive | inactive | inactive | inactive | inactive | inactive | inactive | inactive | inactive | inactive |  | inactive | inactive | inactive | inactive |
| C=CCNC(N)=S | inactive | inactive | inactive | inactive | inactive | inactive | inactive | inactive | inactive | inactive | inactive | inactive |  | inactive |  |  | inactive | inactive | inactive | inactive |
| CCCCC(=O)O | inactive | inactive | inactive | inactive | inactive | inactive | inactive | inactive | inactive | inactive | inactive | inactive | inactive | inactive | inactive | inactive |  | inactive | inactive | inactive |
